Drawing on PubChem BioAssay (NCI), this text covers growth for nine molecules.

Common to all, as to test: NCI-60 one-dose screen, 48 h (100 = growth as untreated, 0 = no growth, -100 = all killed)
One assay deals with SK-MEL-2 melanoma. To be noted: 10 µM unless noted.
A further assay has as its system SN12C renal. The following applies: 10 µM unless noted.
A further assay has as its system UO-31 renal. To be noted: 10 µM unless noted.
For a further assay, the system named is TK-10 renal. The following applies: 10 µM unless noted.
Another assay concerns ACHN renal. To be noted: 10 µM unless noted.
The subject of a further assay is CAKI-1 renal. The following applies: 10 µM unless noted.
For another assay, the system named is A498 renal. The following applies: 10 µM.
A further assay has as its system HL-60(TB) leukemia. To be noted: 10 µM unless noted.
The subject of another assay is MOLT-4 leukemia. To be noted: 10 µM unless noted.
The test system of another assay is SR leukemia. To be noted: 10 µM unless noted.
A further assay has as its system RPMI-8226 leukemia. The following applies: 10 µM unless noted.
In another assay the test system is OVCAR-8 ovarian. To be noted: 10 µM unless noted.
The test system of the next assay is OVCAR-5 ovarian. To be noted: 10 µM unless noted.
The test system of the next assay is OVCAR-4 ovarian. The following applies: 10 µM unless noted.
The next assay has as its system SK-OV-3 ovarian. To be noted: 10 µM unless noted.
The next assay relates to IGROV1 ovarian. The following applies: 10 µM unless noted.
For the next assay, the system named is OVCAR-3 ovarian. The following applies: 10 µM unless noted.
Another assay relates to CCRF-CEM leukemia. The following applies: 10 µM unless noted.
A further assay has as its system HS 578T breast. To be noted: 10 µM unless noted.

The panel holds about 83,000 compounds, 20% with a hit somewhere; the sample as a whole holds those more often.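 Method: cells in 96-well plates; compound added at one concentration; 48 h incubation; percent growth measured; values under 10 scored active.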 Values without a mark were called inactive. Calls of active or inactive are those of the source.

Take `O=C1OCCC1Br` (stereo unspecified): the growth in the assay with SK-MEL-2 melanoma was 96.5%; in the assay on SN12C renal, 103%; with UO-31 renal, 96.4%; in the assay on TK-10 renal, 104%; with ACHN renal, 102%; with CAKI-1 renal, 95%. Further, the growth is 101% in the assay with A498 renal; 78.1% with HL-60(TB) leukemia; 107% with MOLT-4 leukemia; 92.3% in the assay on SR leukemia; 97.2% in the assay on RPMI-8226 leukemia; 96.2% in the assay with OVCAR-8 ovarian. Also, the growth is 104% with OVCAR-5 ovarian; 107% with OVCAR-4 ovarian; 99.4% in the assay with SK-OV-3 ovarian; 110% with IGROV1 ovarian; 112% in the assay on OVCAR-3 ovarian.

With `C[C@]12CC[C@@H]3c4ccc(Oc5nc(N6CC6)nc(N6CC6)n5)cc4CC[C@H]3[C@@H]1CCC2=O`, the growth with SK-MEL-2 melanoma was 56.4%; with SN12C renal it was 21.5%; in the assay on UO-31 renal it was 28.6%; in the assay with TK-10 renal it was 59.6%; in the assay on ACHN renal, 16.3%; in the assay on CAKI-1 renal, 10.9%. Also, the growth with A498 renal is -18.5% (active); in the assay with CCRF-CEM leukemia, 3.37% (active); with MOLT-4 leukemia, -25.2% (active); in the assay on SR leukemia, -5.09% (active); with RPMI-8226 leukemia, 0.429% (active); in the assay with OVCAR-8 ovarian it was 36.4%. In addition, the growth was 101% in the assay with OVCAR-5 ovarian; 31.6% with OVCAR-4 ovarian; 36.1% in the assay on SK-OV-3 ovarian; 27.8% in the assay on IGROV1 ovarian; 15.6% with OVCAR-3 ovarian; 45.4% with HS 578T breast.

As to `CN1CC(=O)N(O)C1(C)c1cccnc1` (stereo unspecified), the growth in the assay on SK-MEL-2 melanoma is 94.6%; in the assay with SN12C renal, 101%; in the assay with UO-31 renal it was 87.5%; with TK-10 renal, 97.7%; in the assay with ACHN renal, 102%; in the assay with CAKI-1 renal, 95.2%. In addition, the growth with CCRF-CEM leukemia is 106%; in the assay on MOLT-4 leukemia it was 97.2%; with SR leukemia, 92%; in the assay on RPMI-8226 leukemia, 105%; in the assay with OVCAR-8 ovarian, 99.3%; in the assay with OVCAR-5 ovarian, 95.6%. Besides, the growth in the assay on OVCAR-4 ovarian was 111%; with SK-OV-3 ovarian, 91.6%; with IGROV1 ovarian, 102%; with OVCAR-3 ovarian, 107%; with HS 578T breast, 108%.

For `CCC1CN1CCCCN1CC1CC` (stereo unspecified), the growth was 118% in the assay on SK-MEL-2 melanoma; 95.2% in the assay on SN12C renal; 92.6% in the assay with UO-31 renal; 104% in the assay on TK-10 renal; 100% in the assay on ACHN renal; 99.6% in the assay with CAKI-1 renal. In addition, the growth is 115% in the assay on A498 renal; 123% in the assay on HL-60(TB) leukemia; 108% in the assay with MOLT-4 leukemia; 104% in the assay with SR leukemia; 102% in the assay with RPMI-8226 leukemia; 102% with OVCAR-5 ovarian. The growth in the assay with OVCAR-4 ovarian is 102%; in the assay with SK-OV-3 ovarian it was 110%; with IGROV1 ovarian, 102%; in the assay with OVCAR-3 ovarian, 107%.

Turning to `CC1(C)N=C(N)N=C(N)N1c1ccc(CCC(=O)Nc2ccc(S(=O)(=O)F)cc2)c(Cl)c1`, the growth with SK-MEL-2 melanoma is 48.5%; in the assay on SN12C renal, 28.9%; with UO-31 renal it was 93.1%; in the assay on TK-10 renal, 42.4%; in the assay with ACHN renal it was 47.9%; in the assay with A498 renal it was 34.8%. Besides, the growth is 18.3% with HL-60(TB) leukemia; 44.9% in the assay on CCRF-CEM leukemia; 33% in the assay on MOLT-4 leukemia; 6.43% (active) in the assay on SR leukemia; -11.8% (active) with OVCAR-8 ovarian; 29% in the assay on OVCAR-5 ovarian. Also, the growth with OVCAR-4 ovarian was 52.9%; in the assay with SK-OV-3 ovarian, 64.5%; in the assay with IGROV1 ovarian, -43.3% (active); with OVCAR-3 ovarian it was 58.9%; with HS 578T breast, 59.9%.

Turning to `COc1cc(/C=C\c2cc(OC)c(OC)c(OC)c2)cc(NS(=O)(=O)c2cccc(Cl)c2)c1OC`, the growth with SK-MEL-2 melanoma is 23.5%; in the assay on SN12C renal, 27.7%; with UO-31 renal, 32.1%; in the assay on TK-10 renal, 63.3%; in the assay with ACHN renal it was 16.4%; with CAKI-1 renal it was 11.4%. Further, the growth is 4.54% (active) with HL-60(TB) leukemia; 9.72% (active) in the assay on CCRF-CEM leukemia; 9.29% (active) in the assay on MOLT-4 leukemia; 10.6% in the assay with SR leukemia; 18.1% with RPMI-8226 leukemia; 18.2% with OVCAR-8 ovarian. The growth in the assay with OVCAR-5 ovarian was 19.5%; in the assay on OVCAR-4 ovarian, 37.4%; in the assay with SK-OV-3 ovarian, 16.9%; in the assay on IGROV1 ovarian, 26.3%; in the assay on OVCAR-3 ovarian, -36.3% (active); with HS 578T breast it was 45.4%.

Regarding `CC1CN1CCCCN1CC1C` (stereo unspecified), the growth with SK-MEL-2 melanoma is 80.6%; in the assay with SN12C renal it was 109%; in the assay on UO-31 renal, 98.4%; in the assay with TK-10 renal, 88.8%; with ACHN renal, 107%; in the assay on CAKI-1 renal, 102%. For the same molecule, the growth in the assay on A498 renal is 107%; in the assay on HL-60(TB) leukemia, 77.4%; with MOLT-4 leukemia, 86.2%; with SR leukemia it was 81.5%; in the assay with RPMI-8226 leukemia it was 94.4%; in the assay with OVCAR-5 ovarian, 102%. The growth in the assay on OVCAR-4 ovarian is 112%; in the assay on SK-OV-3 ovarian, 103%; in the assay on IGROV1 ovarian it was 107%; in the assay with OVCAR-3 ovarian, 103%.

For the molecule `C1CCC([PH+](C2CCCCC2)C2CCCCC2[PH+](C2CCCCC2)C2CCCCC2)CC1.O=C(C1[CH-]CCCC1)C1CCCC[N-]1.[Au]` (stereo unspecified), the growth with SK-MEL-2 melanoma is -52.6% (active); in the assay on SN12C renal, -52.3% (active); in the assay on UO-31 renal, -87.9% (active); in the assay on TK-10 renal it was -47.7% (active); with ACHN renal it was -74.6% (active); in the assay with CAKI-1 renal, -57.4% (active). Besides, the growth was -51.3% (active) in the assay on A498 renal; 2.64% (active) in the assay on CCRF-CEM leukemia; -5.55% (active) in the assay on MOLT-4 leukemia; -1.52% (active) in the assay on SR leukemia; -10.6% (active) in the assay on RPMI-8226 leukemia; 3.3% (active) with OVCAR-8 ovarian. Moreover, the growth in the assay with OVCAR-5 ovarian was -64.5% (active); in the assay with SK-OV-3 ovarian, -52.2% (active); with IGROV1 ovarian, -33.5% (active); in the assay on OVCAR-3 ovarian it was -77.7% (active).

With `CC12CC(=O)C3(SC#N)C(CCC4=CC(=O)CCC43C)C1CCC2=O` (stereo unspecified), the growth is 125% in the assay on SK-MEL-2 melanoma; 85% in the assay on SN12C renal; 39% in the assay on UO-31 renal; 81.4% with TK-10 renal; 49.2% in the assay on ACHN renal; 93.5% in the assay with CAKI-1 renal. Further, the growth in the assay on A498 renal was 95.3%; with MOLT-4 leukemia it was 22.2%; in the assay with SR leukemia, 86.1%; in the assay on RPMI-8226 leukemia, 77.5%; in the assay on OVCAR-8 ovarian, 89.6%; in the assay on OVCAR-5 ovarian, 103%. The growth in the assay with OVCAR-4 ovarian is 73.8%; in the assay on SK-OV-3 ovarian, 109%; with IGROV1 ovarian it was 99.2%; in the assay with OVCAR-3 ovarian, 42.1%.
